# Screens from PubChem BioAssay.
# Shown are actives, neighbours in structure and some others; about 19% of the full set was active somewhere.
# DT40 TDP1 CPT: qHTS for Inhibitors of human tyrosyl-DNA phosphodiesterase 1 (TDP1): qHTS in cells in presence of CPT. chicken DT40 Tdp1-/-;hTDP1 cells + 20 nM CPT, ATP luminescence, 48 h. Potency, µM (highest dose often 46.2 µM), without a hit: at the top dose activity change, negative = growth inhibition, actives largely listed as inhibitors. actives 12% (n = 420,000); further: nearly all actives have a fitted effect of over 55% in size
#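 Chicken DT40 Tdp1-/- cells stably complemented with human TDP1 were seeded at 400 cells/well in medium containing 20 nM camptothecin, exposed to pin-transferred compounds, and grown at 37 °C for at least 48 hr. Viability was read as ATP luminescence.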
# VP16 counter: VP16 counterscreen qHTS for inhibitors of ROR gamma transcriptional activity; Drosophila S2 Gal4-VP16 UAS-luciferase, luminescence, 20 h; Potency, µM (series often up to 53.6 µM), inactives show top-dose activity, negative = inhibition, actives largely listed as inhibitors; actives 3.5% (n = 310,000);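 further: Gal4-VP16 expression switched on by copper sulfate through the metallothionein promoter; nearly all actives have a fitted effect of over 50% in size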
# TDP1 cell noCPT: qHTS for Inhibitors of human tyrosyl-DNA phosphodiesterase 1 (TDP1): qHTS in cells in absence of CPT | Potency, µM (titrated, usually from 46.2 µM), without a hit: top-dose activity change, negative = growth inhibition, most hits filed as inhibitors | actives 15% (n = 420,000) | DT40 Tdp1-/- hTDP1 cells, no CPT, ATP luminescence, 48 h; further: nearly all actives have a fitted effect of over 55% in size
#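 Growth kinetics read by CellTiter-Glo luminescence after ≥48 hr at 37 °C. Cells: DT40 Tdp1-/- stably carrying human TDP1, 400 per well, compound exposure in the absence of CPT (DMSO vehicle).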
# RORg inh: qHTS for inhibitors of ROR gamma transcriptional activity | Drosophila S2 Gal4-RORgamma UAS-luciferase reporter, 20 h | Potency, µM (top dose mostly 53.6 µM), without a hit: at the top dose activity change, negative = inhibition, hits mostly inhibitors | actives 5.4% (n = 310,000) | AID 2551, 2010; further: nearly all actives have a fitted effect of over 60% in size
#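 Luminescence from a UAS-regulated Photinus luciferase reporter in stably transfected Drosophila Schneider cells is measured; decreased signal marks ROR gamma inhibition. Fusion expression is induced by 700 uM copper sulfate for 20 hr.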
# TDP1 block: qHTS Assay for Inhibitors of Tyrosyl-DNA Phosphodiesterase (TDP1); recombinant TDP1, AlphaScreen DNA substrate cleavage; actives 0.28% (n = 350,000); Tyrosyl-DNA phosphodiesterase 1 (Homo sapiens), Q9NUW8; Potency, µM (top dose mostly 130 µM), for inactives: top-dose activity change, negative = inhibition, actives largely listed as inhibitors; AID 485290, 2010; further: nearly all actives have a fitted effect of over 40% in size
# Target sequence (Q9NUW8 whole entry, looked up): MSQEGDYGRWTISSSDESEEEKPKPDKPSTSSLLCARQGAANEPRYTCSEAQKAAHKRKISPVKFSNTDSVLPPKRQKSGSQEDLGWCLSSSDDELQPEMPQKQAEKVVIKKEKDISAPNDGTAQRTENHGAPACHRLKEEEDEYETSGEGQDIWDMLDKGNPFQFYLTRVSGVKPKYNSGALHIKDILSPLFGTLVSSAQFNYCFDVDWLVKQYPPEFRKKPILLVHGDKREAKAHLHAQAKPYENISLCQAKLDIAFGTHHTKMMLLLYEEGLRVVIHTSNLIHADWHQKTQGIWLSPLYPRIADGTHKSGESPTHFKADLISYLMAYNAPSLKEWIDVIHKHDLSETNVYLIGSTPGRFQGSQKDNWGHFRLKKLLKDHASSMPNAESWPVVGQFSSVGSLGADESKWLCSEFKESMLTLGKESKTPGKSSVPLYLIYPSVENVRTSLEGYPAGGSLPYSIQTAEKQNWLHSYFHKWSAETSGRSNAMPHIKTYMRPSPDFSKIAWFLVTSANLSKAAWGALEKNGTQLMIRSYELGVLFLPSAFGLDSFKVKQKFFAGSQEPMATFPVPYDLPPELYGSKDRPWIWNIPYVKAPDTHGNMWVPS
#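 Tdp1 1 nM final; 15 min RT w/ cpd; substrate 15 nM, 5 min; beads 10 ug/ml, 10 min; AlphaScreen read. Neg ctrl: no enzyme.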
# Numbers without * were called inactive; u = inconclusive; x = not tested or not shown; [ ] = another dose, or the depositor's remark. The call rests on the fitted dose curve; in most records, active means well fitted curve in the direction sought with a large enough effect; inconclusive means small, poorly fitted or top-dose-only effect, or another doubt; inactive means no such curve, though single readings can be large; an effect the other way counts as inactive or inconclusive. On the % scale 0 is the no-effect control and ±100 the full control effect; potency means the concentration at half of the fitted maximal effect.
SMILES,DT40 TDP1 CPT,VP16 counter,TDP1 cell noCPT,RORg inh,TDP1 block
CCCCC(=O)NC(=S)Nc1cc([N+](=O)[O-])ccc1OC,1.2%,-25.2%,-5.4%,10µM*,8.2%
COc1ccc(-c2nn(CC(=O)N3CCCCC3)c(=O)c3ccccc23)cc1,x,-3.3%,x,14.5%,5.0%
O=C(Cn1cnc2ccccc2c1=O)Nc1ccccc1N1CCOCC1,2.4%,-5.9%,1.6%,-1.4%,3.0%
COc1ccc(CCN(C)C(=S)Nc2ccc(SC(F)F)cc2)cc1OC,-15.4%,u,u,20µM*,x
CC[C@H](C)[C@H](NC(=O)[C@H](Cc1ccc(O)cc1)NC(=O)[C@@H](NC(=O)[C@H](CCCN=C(N)N)NC(=O)[C@@H](N)CC(=O)O)C(C)C)C(=O)N[C@@H](Cc1ccc(N)cc1)C(=O)N1CCC[C@H]1C(=O)N[C@@H](Cc1ccccc1)C(=O)O,x,-8.4%,x,-18.4%,6.9%
COc1ccc2cc(C(=O)NCc3ccc4c(c3)CCN4C(=O)c3ccc(F)cc3)[nH]c2c1,20.6µM*,x,18.4µM*,x,-0.5%
O=C(CSc1nnc2ccc3ccccc3n12)Nc1ccccc1Cl,u,x,18.4µM*,x,0.5%
O=C(Cn1ncc2c3ccccc3n(Cc3cccc(Cl)c3)c2c1=O)NC1CCCCCC1,8.2µM*,x,6.51µM*,x,7.6%
COc1ccc(C2C=C(c3ccccc3)Nc3nc(NC(=O)c4cccc([N+](=O)[O-])c4)nn32)cc1 (stereo unspecified),u,x,u,x,5.7%
S=C(NCc1ccco1)Nc1ccc(Br)cn1,-21.4%,3.55µM*,-13.7%,3.16µM*,0.5%
O=C(NCCc1ccccc1)c1cccc2c(-c3cccnc3)coc12,-17.8%,x,-24.8%,x,x
CCOC(=O)c1cc2c(nc1NC(=S)NCc1ccccc1)CCCC2,10.4%,3.55µM*,-13.1%,6.31µM*,-3.0%
COC(=O)Nc1nc2c(C)cccc2s1,-29.2%,18.4%,-10.0%,7.6%,4.4%
CCOc1ccc(NC(=O)CSc2nnc3c(C)cc4ccccc4n23)cc1,5.9%,x,0.3%,x,x
Cc1nnc(SCC(=O)Nc2nc3c(s2)CC(C)CC3)s1 (stereo unspecified),u,11.5%,10.3µM*,-1.9%,4.4%
CCCCCCN1CC(O)=C(c2ccccc2)C1=N,-3.9%,-5.8%,-1.4%,39.7%,2.3%
O=C(NCc1ccco1)c1ccccc1NC(=O)C1CC(=O)N(c2ccc(Cl)cc2)C1 (stereo unspecified),u,-3.1%,u,15.4%,0.0%
CC(C)(C)C(=O)c1sc(Nc2ccccc2)nc1N,u,3.9%[0.365 µM],u,32.5%,7.9%
CCn1c2ccccc2c2cc(NC(=O)c3cccc([N+](=O)[O-])c3)ccc21,20.6µM*,-11.2%,20.6µM*,25.2%,5.1%
COc1cccc2[nH]c3c(N4CCCC(C)C4)ncnc3c12 (stereo unspecified),u,0.3%,23.1µM*,-12.7%,0.0%
O=C1/C(=C\c2ccc(O)cc2)SC(=S)N1/N=C/c1ccc(O)cc1,-25.1%,-6.0%,-1.4%,10.2%,8.2%
Cc1cc(C)nc(SCC(=O)N/N=C/c2cccnc2)n1,-3.8%,-11.3%,4.3%,-3.7%,0.0%
O=C(N/N=C/c1cc(Br)c(O)c(Br)c1O)c1ccc2c(c1)OCCO2,11.6µM*,3.16µM*,8.2µM*,4.47µM*,4.4%
O=Cc1cc(N=Nc2ccccc2Cl)ccc1O,20.6µM*,6.0%,4.11µM*,11.2µM*,9.6%
Cc1ccc(Cl)cc1N(C)C(=O)Cn1ncc2c([nH]c3ccccc32)c1=O,-20.7%,-7.3%,-18.6%,11.4%,0.2%
SMILES,DT40 TDP1 CPT,VP16 counter,TDP1 cell noCPT,RORg inh,TDP1 block
CCOc1ccccc1NC(=O)Cn1c(=O)n(CC(=O)NCc2ccccc2Cl)c(=O)c2sccc21,8.2µM*,x,9.2µM*,x,6.4%
NC(=O)COc1ccc(C(=O)/C=C2/C(=O)Nc3ccccc32)cc1,7.31µM*,u,2.91µM*,7.94µM*,x
O=C(C1CCC(=O)N1Cc1ccccc1Cl)N1CCN(c2cccc(Cl)c2)CC1 (stereo unspecified),23.1µM*,0.8%,23.1µM*,-0.7%,1.9%
COc1nc(NC2OC(CO)C(O)C(O)C2O)c(N)c(=O)[nH]1 (stereo unspecified),-18.6%,x,-20.9%,x,x
O=S(=O)(c1ccc(NC(=S)NCCC(c2ccccc2)c2ccccc2)cc1)N1CCOCC1,20.6µM*,-12.3%,23.1µM*,6.6%,8.5%
CCNC(=O)C1(C)CCCN(Cc2ccc(-c3ccccc3)o2)C1 (stereo unspecified),23.1µM*,x,23.1µM*,x,x
O=C(CSc1nncn1-c1ccccc1)Nc1ccc(F)cc1F,12.5%,7.5%,-0.6%,10.7%,4.8%
Cc1cccc(NC(=O)c2cccc(Cn3cc(Br)c([N+](=O)[O-])n3)c2)c1C,u,-16.8%,20.6µM*,u,5.9%
CC(C)C[C@H]1CN=C(Nc2ccccc2)N1CCc1cccc(F)c1,10.3µM*,x,u,x,-6.0%
CC(C)(C)c1ccc(C(=O)NCCC(=O)Nc2ccc(S(=O)(=O)Nc3nccs3)cc2)cc1,-19.8%,x,-3.3%,x,-6.6%
COC(=O)C1=C(C)Nc2ncnn2C1c1ccc(OC(=O)c2ccccc2)cc1 (stereo unspecified),8.2µM*,-5.4%,u,-20.4%,-2.0%
CC1CCCN(C(=O)CSc2c3c(nc4cc(Cl)ccc24)CCCC3)C1 (stereo unspecified),20.6µM*,x,11.6µM*,x,-1.3%
COc1ccc(CCC(=O)OCC(=O)Nc2c(C)nn(-c3ccccc3)c2C)cc1,-5.6%,x,0.7%,x,x
S=C(NC1CCCCC1)N1CCc2[nH]c3ccccc3c2C1,-0.3%,-6.0%,-19.3%,-16.0%,7.0%
CCc1nnc(NC(=O)CN2CCN(Cc3cccc(OC)c3)CC2)s1,7.9%,0.7%,-24.3%,-24.8%,3.5%
O=C(CN1CCN(CC(=O)Nc2ccccc2Cc2ccccc2)CC1)Nc1ccccc1Cl,10.3µM*,0.5%,11.6µM*,-9.0%,6.6%
O=C(O)CO.[NH2-].[NH2-].[Pt+2],6.2%,-2.0%,-5.6%,1.1%,x
COc1cccc(Cn2c(NCc3cccnc3)nc3c2c(=O)n(C)c(=O)n3C)c1,1.03µM*,u,1.03µM*,u,1.9%
COc1cc(/C=C2/C(=N)N3C=CSC3=NC2=O)ccc1OCCOc1ccc(NC(C)=O)cc1,1.7%,-9.7%,-0.9%,-5.1%,2.7%
